# Assay outcomes from PubChem.
# Pf growth 96h – inhibits malaria parasite growth, 96 h; Potency, µM (series often up to 28.7 µM), hits mostly inhibitors; P. falciparum luciferase reporter growth, 96 h; actives 6.9% (n = 320,000)
#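 Erythrocytes infected with luciferase-expressing P. falciparum were dispensed at 2% hematocrit and 0.05% parasitemia (final), then incubated with compounds 96 hours at 37 C in 5% CO2. Luminescence after detection reagent addition reported growth.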
# AMA1 RON2 block – disrupts binding of P. falciparum AMA1 to RON2; AlphaScreen AMA1-biotinylated RON2 peptide binding; Potency, µM (titrated, usually from 58.2 µM), most hits filed as inhibitors; actives 0.2% (n = 360,000); AID 720542; further: nearly all actives have a fitted effect of over 45% in size
#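 AMA1 (3D7) with his tag at 25 nM final met compounds first, then biotinylated RON2 peptide at 25 nM; detection used donor plus acceptor beads, 10 µg/mL apiece, read by AlphaScreen after 30 min at room temperature.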
# Pf growth 48h – P. falciparum growth inhibition at 48 hours (one generation); P. falciparum luciferase growth in erythrocytes, 48 h; Potency, µM (top dose mostly 28.7 µM), actives largely listed as inhibitors; actives 5.9% (n = 310,000); AID 504832
#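 Compounds are pin-transferred into medium, infected erythrocytes (2% hematocrit, 0.1% parasitemia final) are added, and plates sit one parasite generation at 37 C in 5% CO2. Detection reagent is then added and luminescence measured.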
# VACV mCherry inh – inhibitors of vaccinia virus infection (mCherry reporter signal) | Vaccinia virus mCherry reporter infection, fluorescence | Potency, µM (highest dose often 36.5 µM), most hits filed as inhibitors | actives 0.63% (n = 310,000) | AID 720579; calls by dose curve; tested in A549 cells; further: nearly all actives have a fitted effect of over 35% in size
# VACV Venus inh – vaccinia inhibition (Venus reporter); Vaccinia virus Venus reporter expression, fluorescence; Potency, µM (titrated, usually from 36.5 µM), most hits filed as inhibitors; actives 0.46% (n = 330,000); AID 720580; calls by dose curve; tested in A549 cells; further: nearly all actives have a fitted effect of over 30% in size
# Hits are given with their value; i = inactive; ? = inconclusive; nt = not tested or not shown; ! = a repeat was not active; [ ] = remark or other dose. Only some compounds are listed: those with a hit (about 8.7% of all), similar ones and a draw of the others. Unless noted, the call rests on the fitted dose curve; in most records, active means well fitted curve in the direction sought with a large enough effect; inconclusive means small, poorly fitted or top-dose-only effect, or another doubt; inactive means no such curve, though single readings can be large; an effect the other way counts as inactive or inconclusive.
SMILES,Pf growth 96h,AMA1 RON2 block,Pf growth 48h,VACV mCherry inh,VACV Venus inh
COc1cc2c(cc1OC)C(COc1ccc3c(C)cc(=O)oc3c1)N(C(=O)Cc1ccccc1)CC2 (stereo not drawn),nt,nt,nt,i,i
COc1ccc(CCC(=O)Nc2nc(C)c(C(=O)N(C)C)s2)cc1,?,i,7.4µM,nt,nt
Cc1ccc(-c2nc3sc(CCNC(=O)c4ccc(Br)o4)c(C)n3n2)cc1,nt,nt,nt,i,i
O=C(Nc1cccc(S(=O)(=O)N2CCCC2)c1)c1cccc(S(=O)(=O)N2CCOCC2)c1,?,i,11.7µM,nt,nt
COc1ccc(-c2cc(=O)oc3c(C)c(OCC(=O)N(C)C)ccc23)cc1,?,i,i,nt,nt
CC(C)(C)c1ccc(C(=O)NCC(=O)OCc2cc(=O)n3nc(C4CC4)sc3n2)cc1,nt,nt,nt,i,i
CCCCOCc1cc(CN2CCN(c3cccc(Cl)c3)CC2)c(O)c2ncccc12,nt,nt,nt,?,i
O=C(CCN1CCN(C(c2ccccc2)c2ccccc2)CC1)N/N=C/c1ccc(O)cc1O,5.2µM,i,?,20µM,?
CCOC(=O)c1c(-c2ccccc2)csc1NC(=O)CSc1nc(C)cc(C)n1,?,i,13µM,i,i
COc1ccc(-c2sc3ccccc3c2-c2ccc(OCCN3CCCCC3)cc2)cc1,nt,?,nt,i,i
CCc1nc(-c2cc(S(=O)(=O)N3CCN(c4ccccc4)CC3)ccc2OC)no1,nt,nt,nt,i,i
Cc1ccc(S(=O)(=O)N2CCN(C(=O)n3ccnc3)CC2)cc1,7.4µM,i,?,nt,nt
O=C(NCC1OCCc2ccccc21)c1cc(COc2c(F)cccc2F)on1 (stereo not drawn),13µM,i,i,i,i
COc1cc2c(cc1NC(=O)COc1ccc(Br)cc1C)oc1ccccc12,nt,nt,nt,?,i
CC(C)N1CCN(CCCc2ccccc2)CC1CCO (stereo not drawn),13µM,i,i,nt,nt
CN(C)S(=O)(=O)N1CCN(S(=O)(=O)c2ccc(F)cc2)CC1,i,i,i,i,i
CC(C)c1ccc(CNc2ccc3c(c2)ncn3C)cc1,i,i,i,nt,nt
CCc1ccc2c(c1)-c1ccccc1S(=O)(=O)N2CC(=O)N1CCCCC1,nt,nt,nt,i,i
Cc1cc(C(=O)C(=O)O)c(C)n1-c1ccc(Cl)cc1,i,i,i,i,i
Cc1cc2cc(CCNC(=O)c3ccc(C)c([N+](=O)[O-])c3)c(=O)[nH]c2cc1C,?,i,i,i,i
COc1cc2c(cc1O)CCN[C@@]21CS[C@H]2c3c(OC(C)=O)c(C)c4c(c3C(COC1=O)N1C2C2c3c(cc(C)c(OC)c3O)CC([C@@H]1O)N2C)OCO4 (stereo partly drawn),2.1µM,nt,0.0005µM,nt,nt
Cc1ccc(CNC(=O)CSc2nc3c(sc4ccccc43)c(=O)n2CCCN2CCCC2)cc1,i,i,10µM,i,i
Cc1cc(N(C)C)cc(C)c1/C=C/c1cc[n+](C)c2ccccc12,nt,nt,nt,i,i
CC(C)(C)c1ccc(C(=O)c2c[nH]c(C(=O)NCCCn3ccnc3)c2)cc1,7.4µM,i,12µM,nt,nt
CC1=C(C(=O)NC(C)c2ccccc2)C2(CCC(C)CC2)OC1=O (stereo not drawn),i,i,i,nt,nt
SMILES,Pf growth 96h,AMA1 RON2 block,Pf growth 48h,VACV mCherry inh,VACV Venus inh
O=C(COc1ccccc1F)Nc1ccc2nc(SCC(=O)N3CCCC3)sc2c1,nt,nt,nt,i,i
COc1ccccc1C(=O)NC(CCSC)C(=O)N1CCC(Cc2ccccc2)CC1 (stereo not drawn),?,?,15µM,i,i
CCOc1ccccc1Oc1cn[nH]c1-c1ccc(OCC(=O)NN)cc1O,13µM,i,nt,i,i
COc1ccc(C(=O)Nc2cccc(-c3csc(C)n3)c2)cc1S(=O)(=O)N1CCCC1,13µM,i,12µM,nt,nt
Cc1c(Nc2nc(-c3ccc(Cl)cc3)cs2)c(=O)n(-c2ccccc2)n1C,13µM,i,i,?,i
Cc1oc2c(CN3CCCCC3)c(O)ccc2c(=O)c1-c1ccc(Cl)cc1,?,i,1.65µM,i,i
Cc1oc(-c2cccc(Cl)c2)nc1CN1CCC(C(=O)NC(C)C)CC1,nt,nt,nt,i,i
COC(=O)c1cc2oc3ccccc3c2n1Cc1cccc(C)c1,nt,nt,nt,i,i
Cc1c(-c2c(C#N)c(N)nc3c2CCCCCC3)cnn1C,10µM,i,?,i,i
CCN(CC)C(=O)CSc1nc2ncccc2[nH]1,12µM,i,i,i,i
Nc1ncn([C@@H]2O[C@H](CO)[C@@H](O)[C@H]2O)c(=O)n1,i,i,i,2.8µM!,6.3µM
COc1ccc(OC)c(NC(=O)C(C)n2c(=O)cc(C)c3c(C)nn(-c4ccccc4)c32)c1 (stereo not drawn),nt,nt,nt,i,i
Cc1ncoc1C(=O)N1CCOc2ccc(CN3CCC(Oc4cccnc4)CC3)cc2C1,nt,nt,nt,i,i
CCOC(=O)/C(C#N)=C/c1c(N2CCN(Cc3ccc4c(c3)OCO4)CC2)nc2c(C)cccn2c1=O,?,?,3.7µM,i,i
CN(C)c1cc[n+](/C(C(=S)Nc2ccc(SC(F)F)cc2)=C(/[O-])c2ccccc2)cc1,2.1µM,i,4.7µM,nt,nt
COc1cccc(N=Nc2ccc(O)c3ncccc23)c1,?,i,?,?,?
CCOc1[nH]n(-c2ccccc2)c(=O)c1C=NCc1cccnc1,18.5µM,i,?,nt,nt
C/C(=N\NC(=O)c1cc2ccccc2cc1O)c1ccc(C)o1,i,i,?,i,i
Cc1cc(=O)oc2cc(OC(C)C(=O)NCC3CCC(C(=O)O)CC3)ccc12 (stereo not drawn),?,i,i,i,i
COc1cccc(C2/C(=C(\O)c3ccc(OC)c(OC)c3)C(=O)C(=O)N2c2cc(C)on2)c1 (stereo not drawn),5.22µM,i,i,i,i
O=C(CSc1nc(=O)[nH]c2c1CCC2)NCc1ccc(F)cc1,nt,nt,nt,i[7.34 µM],i[7.34 µM]
Cn1c(=O)c(C(=O)Nc2ccccn2)c(O)c2ccccc21,10µM,i,i,nt,nt
CN1CCN(C(=O)/C(=C/c2cn(S(=O)(=O)N(C)C)c3ccccc23)NC(=O)c2ccccc2)CC1,11.7µM,i,?,nt,nt
CCOCCCNC(=O)c1ccc(OC)c(OC2CCN(C(C)C)CC2)c1,14.7µM,i,i,nt,nt
Cc1cc(C)c(N=Cc2c(O)c3ccccc3oc2=O)c(C)c1,i,i,10µM,i,i
SMILES,Pf growth 96h,AMA1 RON2 block,Pf growth 48h,VACV mCherry inh,VACV Venus inh
Cc1sc(-n2c(C)ccc2C)c(C#N)c1C,10.4µM,i,i,i,i
CCC(C)NC(=O)c1cn(CC)c2ccc(S(=O)(=O)N3CCCCC3)cc2c1=O (stereo not drawn),i,i,?,?,i
O=C(Cn1nc(C(F)(F)F)c2c1CCCC2)Nc1cccc(Cl)c1,nt,nt,nt,i,i
COc1ccc(OC)c(S(=O)(=O)Nc2ccc(CC(=O)O)cc2)c1,13µM,i,i,nt,nt
COc1ccc(CCNC(=O)c2cc3c(=O)n4cccc(C)c4nc3n(CC3CCCO3)c2=N)cc1 (stereo not drawn),?,i,1.47µM,i,i
Nc1nc(-c2ccccc2)cc(-c2ccccc2O)n1,?,i,i,?,11.2µM
CN(C)CCCNc1c2ccccc2nc2ccccc12,i,i,1µM,7.1µM,8.9µM
O=c1c(Cl)c(N2CCN(S(=O)(=O)c3ccc(F)cc3)CC2)cnn1-c1cccc(Cl)c1,6.6µM,i,8.3µM,i,i
CC1(C)OC2CC3C4CCC5=CC(=O)C=C[C@@]5(C)[C@]4(F)C(O)C[C@@]3(C)[C@]2(C(=O)CO)O1 (stereo partly drawn),nt,nt,nt,i,i
